Screening results from PubChem BioAssay.
Hits are enriched below; roughly 6.8% of the tested compounds scored in any of these assays.
Spn DPM-DC inh – inhibitors of Streptococcus pneumoniae diphosphomevalonate decarboxylase; hit rate 0.49% among 65,000; AID 556; purified DPM-DC, PK/LDH coupled NADH fluorescence; calls only at 10 µM;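 active means the 320 compounds with the highest percent inhibition in the single-dose primary screen, excluding strongly autofluorescent ones, cut at about 32% in these data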;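 further: kinetic rate of NADH fluorescence loss reporting ADP formed by the decarboxylase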
Autofluor 339 – intrinsic fluorescence of library compounds, ex339/em460 – biochemical, MLSMR library, data from DPM-DC assay, artefact control, profiling panel. compound autofluorescence, ex339/em460 nm, NADH buffer; stronger effect = higher value; 1 = no-compound wells, NADH background. fluorescence fold increase at 10 µM. hit rate 5.5% among 65,000;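 active means at 10 µM, mean starting fluorescence two-fold or more over control wells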;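 further: signal is the first read of a kinetic run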
MK inhibit – S. pneumoniae mevalonate kinase inhibition | purified MK, PK/LDH-coupled NADH absorbance 340 nm | inhibition, % at 10 µM | hit rate 0.48% among 65,000;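 active means ranked among the strongest by inhibition in the single 10 µM screen, a fixed top-ranked set picked for dose follow-up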
PMK inhibit – blocks S. pneumoniae phosphomevalonate kinase. purified PMK, PK/LDH-coupled NADH absorbance 340 nm. inhibition, % at 10 µM. hit rate 0.49% among 65,000. AID 539;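 active means top-ranked compounds by inhibition in the single 10 µM screen, taking a fixed number of the strongest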;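 further: 0% = full reaction with DMSO carrier and 100% = background rate without enzyme reaction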
NADH enzymes – blocks coupling enzymes of NAD/NADH assays; hit rate 0.02% among 65,000; AID 774; coupled PK/LDH NADH assays, four targets; IC50, µM (series often up to 10 µM), inactives show top-dose inhibition;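 active means single-dose screening hits from any of four coupled enzyme assays that gave an IC50 when retested across doses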;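 further: the DPM-DC format reads NADH fluorescence rather than 340 nm absorbance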
Abs 340nm – compounds absorbing at 340 nm. compound absorbance at 340 nm, fold over control. fold change at 10 µM. 65,000 tested, under 10 active. AID 708;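 active means at 10 µM dose, initial 340 nm absorbance at least 2 fold that of control wells; inactive means change under 2 fold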;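 further: initial absorbance extrapolated from kinetic A340 decline of NADH oxidation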
* marks the source's active call; other numbers are inactive results.

What do the screens show for `COc1ccc2nc(NC(=O)c3ccc4ncsc4c3)sc2c1`?
Autofluor 339: 2.19*; MK inhibit: 2.0; PMK inhibit: 0.0; NADH enzymes: 1.0%; Abs 340nm: 1.08

What do the screens show for `COc1ccccc1C(=O)NCCc1nc2ccccc2[nH]1`?
Spn DPM-DC inh: inactive; Autofluor 339: 1.09; MK inhibit: 12.0; PMK inhibit: 6.0; NADH enzymes: 6.0%; Abs 340nm: 1

What do the screens show for `COc1ccc(C2=CC(c3c(C)nn(-c4ccccc4)c3Cl)n3nnnc3N2)cc1OC` (centres undefined)?
Spn DPM-DC inh: inactive; Autofluor 339: 1.51; MK inhibit: 8.0; PMK inhibit: 11.0; NADH enzymes: 9.0%; Abs 340nm: 1.03

What do the screens show for `CCOc1ccccc1Oc1c(C)oc2cc(OC(=O)N3CCOCC3)ccc2c1=O`?
Spn DPM-DC inh: inactive; Autofluor 339: 1.09; MK inhibit: 4.0; PMK inhibit: 7.0; NADH enzymes: 4.0%; Abs 340nm: 1.02

How did N=c1c2c(-c3ccccc3)c(-c3ccccc3)oc2ncn1CCCN1CCOCC1 do in these assays?
Spn DPM-DC inh: inactive; Autofluor 339: 1.46; MK inhibit: 12.0; PMK inhibit: 12.0; NADH enzymes: 11.0%; Abs 340nm: 1.08

What do the screens show for `Cc1cc(OCC(=O)NCCO)cc(C)c1Cl`?
Spn DPM-DC inh: inactive; Autofluor 339: 1.05; MK inhibit: 6.0; PMK inhibit: 26.0*; NADH enzymes: 4.0%; Abs 340nm: 0.99

Results for CCCc1nc2oc3c(NCC4CCCO4)ncnc3c2c2c1COC(C)(C)C2 (centres undefined) ?
Spn DPM-DC inh: inactive; Autofluor 339: 3.17*; MK inhibit: 7.0; PMK inhibit: 3.0; NADH enzymes: 11.0%; Abs 340nm: 1.02

What do the screens show for `COc1ccccc1CNCc1cc(OC)c(OC)cc1OC`?
Spn DPM-DC inh: inactive; Autofluor 339: 1.09; MK inhibit: 53.0*; PMK inhibit: 22.0; NADH enzymes: 25.0%; Abs 340nm: 1.08

What do the screens show for `CCN(CCO)c1ccc(-n2c(N)c(C(=O)OC)c3nc4ccccc4nc32)cc1`?
Spn DPM-DC inh: inactive; Autofluor 339: 1.07; MK inhibit: 0.0; PMK inhibit: 19.0; NADH enzymes: 6.0%; Abs 340nm: 1.1

How did CC(=O)c1cccc(S(=O)(=O)N2CCN(c3nc4cc(C)cc(C)c4cc3C#N)CC2)c1 do in these assays?
Spn DPM-DC inh: inactive; Autofluor 339: 2.23*; MK inhibit: 1.0; PMK inhibit: 0.0; NADH enzymes: 0.0%; Abs 340nm: 1.09

How did Cc1cccc(NC(=O)c2cc3n(n2)C(C(F)(F)F)CC(c2ccc4c(c2)OCO4)N3)c1 (centres undefined) do in these assays?
Spn DPM-DC inh: inactive; Autofluor 339: 0.98; MK inhibit: 0.0; PMK inhibit: 17.0; NADH enzymes: 3.0%; Abs 340nm: 0.96

How did COC(=O)c1[nH]c2cccc(Cl)c2c1NC(=O)CN(C)C1CCCCC1 do in these assays?
Spn DPM-DC inh: inactive; Autofluor 339: 1.11; MK inhibit: 9.0; PMK inhibit: 13.0; NADH enzymes: 7.0%; Abs 340nm: 1.02

Results for CC(C)n1nnnc1SCC(=O)Nc1ccccc1N1CCOCC1 ?
Spn DPM-DC inh: inactive; Autofluor 339: 1.02; MK inhibit: 2.0; PMK inhibit: active; NADH enzymes: 5.0%; Abs 340nm: 1

Results for CCCCCn1c(-c2ccco2)nc2nc3ccccc3nc21 ?
Autofluor 339: 3.91*; MK inhibit: 0.0; PMK inhibit: 0.0; NADH enzymes: 0.0%; Abs 340nm: 1.09

What do the screens show for `COc1ccc(C(=O)NCc2nnc(SCC(=O)N3CCCCC3)o2)cc1OC`?
Spn DPM-DC inh: inactive; Autofluor 339: 1.16; MK inhibit: 1.0; PMK inhibit: 15.0; NADH enzymes: 5.0%; Abs 340nm: 1.03

How did CC1=C(C(=O)N2CCCCC2)C(c2cccs2)C2=C(CCCC2=O)N1 (centres undefined) do in these assays?
Autofluor 339: 2.06*; MK inhibit: 0.0; PMK inhibit: 9.0; NADH enzymes: 3.0%; Abs 340nm: 1.08

What do the screens show for `COC(=O)c1ccccc1NC(=O)C1CCN(C(=O)c2cc(OC)c(OC)c(OC)c2)CC1`?
Spn DPM-DC inh: inactive; Autofluor 339: 1.13; MK inhibit: 5.0; PMK inhibit: 0.0; NADH enzymes: 2.0%; Abs 340nm: 1.03

What do the screens show for `Cc1nn(-c2ccccc2)c2sc(C(=O)O)cc12`?
Spn DPM-DC inh: inactive; Autofluor 339: 1.11; MK inhibit: 7.0; PMK inhibit: 1.0; NADH enzymes: 3.0%; Abs 340nm: 1.04

What do the screens show for `O=C(NC1CCCCCCC1)c1ccc2c(c1)N(Cc1ccc(F)cc1)C(=O)CS2=O` (centres undefined)?
Spn DPM-DC inh: inactive; Autofluor 339: 1.16; MK inhibit: 3.0; PMK inhibit: 15.0; NADH enzymes: 6.0%; Abs 340nm: 1.05

Results for COc1cc2c(cc1OC)C(C(=O)NCC1COc3ccccc3O1)C(c1cccnc1)N(C)C2=O (centres undefined) ?
Spn DPM-DC inh: inactive; Autofluor 339: 1.14; MK inhibit: 9.0; PMK inhibit: 0.0; NADH enzymes: 3.0%; Abs 340nm: 1.03

What do the screens show for `CCCc1nc2oc3c(NCCN(C)C)ncnc3c2c2c1CCCC2`?
Spn DPM-DC inh: inactive; Autofluor 339: 1.43; MK inhibit: 4.0; PMK inhibit: 13.0; NADH enzymes: 7.0%; Abs 340nm: 1

What do the screens show for `c1cnn(-c2nc(N3CCOCC3)nc(N3CCOCC3)n2)c1`?
Spn DPM-DC inh: inactive; Autofluor 339: 1.07; MK inhibit: 7.0; PMK inhibit: 5.0; NADH enzymes: 8.0%; Abs 340nm: 1.04

How did COc1cccc(-n2nnc3c(=O)n(CC(=O)N4CCC(Cc5ccccc5)CC4)cnc32)c1 do in these assays?
Spn DPM-DC inh: inactive; Autofluor 339: 1.1; MK inhibit: 0.0; PMK inhibit: 6.0; NADH enzymes: 2.0%; Abs 340nm: 1.05

How did c1ccc(N2CCN(Cc3ccsc3)CC2)nc1 do in these assays?
Spn DPM-DC inh: inactive; Autofluor 339: 0.65; MK inhibit: 36.0; PMK inhibit: 7.0; NADH enzymes: 23.0%; Abs 340nm: 1.05

What do the screens show for `O=C(O)CSCC(=O)NCc1ccccc1`?
Spn DPM-DC inh: inactive; Autofluor 339: 1.06; MK inhibit: 0.0; PMK inhibit: 14.0; NADH enzymes: 5.0%; Abs 340nm: 1

How did CCn1c(=O)c2cc(C(=O)Nc3cc(C)on3)sc2c2ccccc21 do in these assays?
Autofluor 339: 2.18*; MK inhibit: 5.0; PMK inhibit: 2.0; NADH enzymes: 4.0%; Abs 340nm: 1.1

Results for CCn1cc(C(=O)NCc2ccc3c(c2)OCO3)c(=O)c2cc(F)c(N3CCN(C)CC3)cc21 ?
Spn DPM-DC inh: inactive; Autofluor 339: 2.2*; MK inhibit: 7.0; PMK inhibit: 2.0; NADH enzymes: 11.0%; Abs 340nm: 1.05
